Records with an inconclusive call do not appear. Entries that show only a call come without a potency. Values without a mark were called inactive. Calls of active or inactive are those of the source. The call rests on the fitted dose curve; in most records, active means well fitted cell-killing curve with a large enough effect; inconclusive means small, poorly fitted or top-dose-only effect, or effect the other way; inactive means flat fitted curve, though single readings scatter.
system: CAOV3; experiment: Primary qHTS to identify gynecologic anti-cancer compounds using libraries of approved drugs and bioactive compounds (AID 1345084); settings: Gynecologic cancer cell panel viability, ATPlite luminescence, 48 h; series mostly up to 57.5 µM; further: nearly all actives have a fitted effect of over 55% in size
Outline: (§1)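 Five-point cytotoxicity, 48 h drug exposure at 37 C, 5% CO2, on cells seeded 16 h beforehand. ATP content read by ATPlite luminescence.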
Potency means the concentration at half of the fitted maximal effect.

| SMILES | activity change, negative = cytotoxicity | Potency |
| --- | --- | --- |
| COC1C(O)C(OC2CCC3(C)C(CCC45CCC6C7(COC(=O)C7)OC4(O)C6(C)CCC35)C2)OC(C)C1OC1OC(CO)C(OC2OC(CO)C(O)C(O)C2O)C(O)C1O (configuration not stated) | 5.13% [at 11.6 µM] |  |
| COc1cc(Br)c(S(=O)(=O)Nc2ccc(Cl)c(O[C@@H]3CCN(C)C3)c2)cc1OC |  | inactive |
| Cn1cc(-c2cnn3c(N)c(Br)c(C4CCCNC4)nc23)cn1 (configuration not stated) |  | inactive |
| CC(C)C[C@@H]1NC(=O)[C@@H]2C[C@@]34C[C@@H]5[C@@]6(C)CCCC(C)(C)C6CC[C@@]5(C)N(c5ccccc53)[C@H]4N2C1=O (some centres not stated) |  | inactive |
| COc1cc(N2CCC(N3CCN(C)CC3)CC2)ccc1Nc1ncc(Cl)c(Nc2ccccc2P(C)(C)=O)n1 |  | 2.24 µM (active) |

system: CASKI; experiment: as above; settings: Gynecologic cancer cell panel viability, ATPlite luminescence, 48 h; series mostly up to 57.5 µM
Outline: as §1

| SMILES | Potency | activity change, negative = cytotoxicity |
| --- | --- | --- |
| CNc1ccc([N+](=O)[O-])c(Nc2ccc3[nH]ncc3c2)n1 | inactive |  |
| C=C1CC2OC(=O)C(COC)C2C(OC(=O)/C(C)=C\C)CC2(C)OC1=CC2=O (configuration not stated) | inactive |  |
| N#CSc1cc(SC#N)c(N)nc1N |  | 10.8% [at 11.6 µM] |
| CNS(=O)(=O)c1ccccc1Nc1nc(Nc2ccc(N3CCN(C)CC3)cc2OC)ncc1Br | 7.94 µM (active) |  |
| CNC1CN(c2ccc3c(=O)c(C(=O)O)cn(-c4nccs4)c3n2)CC1OC (configuration not stated) |  | -25.3% [at 11.6 µM] |
| CC1(C)CC[C@]2(C(=O)O)CC[C@]3(C)C(=CCC4[C@@]5(C)C[C@@H](O)[C@H](O)C(CO)(CO)C5CC[C@]43C)C2[C@@H]1O (some centres not stated) | inactive |  |
| COc1cc(/C=C2\CCCN([C@@H](C)c3ccc(F)cc3)C2=O)ccc1-n1cnc(C)c1 | inactive |  |

From PubChem BioAssay (NCATS)
